# Source: PubChem BioAssay (National Center for Advancing Translational Sciences (NCATS))
# Cycloheximide cs = counter-screen hit for Shiga toxin inhibitors, cycloheximide; AID 2314; cell reporter, cycloheximide protein synthesis inhibition counterscreen; max response, %; hit rate 12% among 300,000; in the data active = max response mostly above about 13%, no sharp cut-off; inactive = mostly below about 14%; also: read at 38.3 µM for the half of the compounds with a filed dose
# Shiga toxin inh = blocks Shiga toxin action in Vero cells | Vero cells, Shiga toxin protein synthesis inhibition reporter | AID 2315 | inhibition, % at 38.7 µM | hit rate 9.2% among 290,000; in the data active = inhibition mostly above about 28%, no sharp cut-off; inactive = mostly below about 43%
# FMDV antiviral = foot and mouth disease virus antiviral activity; FMDV antiviral cell-based qHTS; Potency, µM (highest dose often 57.9 µM), actives largely listed as inhibitors; hit rate 1.2% among 410,000; calls by dose curve; tested in HEK293T cells; also: read-out not given here; nearly all actives have a fitted effect of over 45% in size
# Sm TGR inh = inhibitors of Schistosoma mansoni thioredoxin glutathione reductase | Q962Y6 | purified TGR, DTNB reduction, TNB absorbance 405 nm | Potency, µM (doses to about 114 µM), hits mostly inhibitors | hit rate 3% among 360,000 | AID 485364; active = well fitted inhibition curve with a large enough effect; inconclusive = small, poorly fitted or top-dose-only effect; inactive = no such curve, though single readings can be large or run the other way; also: nearly all actives have a fitted effect of over 60% in size
#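 TGR 20 nM + NADPH 100 uM (dispensed conc.), cpd preinc 15 min RT; start with NADPH (500 uM addition) then DTNB (15 mM addition). Kinetic TNB absorbance, 405 nm filter. Four-parameter Hill fit across titration.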
# A number is an active result; i = inactive; ? = inconclusive; nt = not tested or not shown; ! = a repeat was not active; [ ] = dose if it differs, or a comment. Most compounds without a hit are left out; they make up all but 12% or so of the library.
SMILES,Cycloheximide cs,Shiga toxin inh,FMDV antiviral,Sm TGR inh
CC1=Nc2cc(C(=O)NCCc3ccc(Cl)cc3)ccc2Sc2c(C)ccc(C)c21,nt,nt,i,i
O=C1/C(=C\Nc2ccc(OC(F)(F)F)cc2)CCN1c1ncccn1,i,i,i,?
COC(=O)/C(=C\c1ccc(O)cc1)c1nc2ccccc2[nH]1,35.3,60.3,i,i
CC(C)(C)c1ccc(C(=O)CS(=O)(=O)c2ccccc2)cc1,38.0,87.9,i,i
COCCN=c1scc(-c2cc(OC)ccc2OC)n1/N=C/c1c[nH]c2ccccc12,i,i,?,i
N#CC1=C(N)Oc2cc(O)ccc2C1c1cccs1 (centres undefined),i,i,?,i
Cc1ccc2c(COC(=O)c3ccccc3Br)cc(=O)oc2c1,34.0,98.3,i,i
CCN(CCCNC(=O)Cn1ncc2c3ccccc3n(C)c2c1=O)c1cccc(C)c1,nt,nt,i,i
COc1ccccc1N1CCN(S(=O)(=O)c2c(C)sc3ncn(CC(=O)N(C)c4ccc(Cl)cc4)c(=O)c23)CC1,nt,nt,i,i
CCc1nc(C)cn1S(=O)(=O)c1ccc(Cl)c(Cl)c1OC,nt,nt,?,i
CCN(CC)c1ccc(/C=C/C(=O)C2C(=O)C=C(C)OC2=O)cc1 (centres undefined),26,100,i,8.9µM
COc1ccc(C(=O)NN2C(=O)C3C4C=CC(O4)C3C2=O)cc1 (centres undefined),i,i,i,18µM
COc1ccc(CS(=O)(=O)/C(Cl)=C(/Cl)C(=O)Nc2ccc(OC)nc2)cc1,i,i,11µM,10µM
COc1ccc(NC(=O)c2cc(C(C)C)on2)c(OC)c1,53.4,113.9,i,i
c1ccc(-c2cncnc2)nc1,nt,nt,i,i
CN1CCN(c2ncc3nc(-c4cccc(C#N)c4)c(=O)n(CCc4ccccc4)c3n2)CC1,nt,nt,i,nt
O=C(CN1CCOCC1)N/N=C/C=C/c1ccccc1,25,i,i,i
Cc1ccc(NC(=O)c2nc(S(=O)(=O)Cc3ccc(F)cc3)ncc2Cl)cc1C,nt,nt,28µM,?
COc1ccc(-c2nc(C)c(CCNC(=O)c3ccccc3Br)s2)cc1OC,nt,nt,i,i
COc1cc2ncc3c(-c4ccccc4)nn(-c4ccc(C)cc4)c3c2cc1OC,nt,nt,i,i
Cn1c(N)c(C(=O)Nc2ccccc2F)sc1=S,9.0,i,i,i
CC(=O)COc1ccc2c3c(c(=O)oc2c1)CCCC3,17,i,i,i
O=C(Nc1ccccn1)c1ccc(Br)s1,40,nt,i,i
CCCCOc1ccc(/C(O)=C2/C(=O)C(=O)N(CCCOC)C2c2ccncc2)cc1 (centres undefined),i,i,i,i
O=c1[nH]c2cc(Cl)ccc2n(CCNc2ncc(C(F)(F)F)cc2Cl)c1=O,i,i,i,i
SMILES,Cycloheximide cs,Shiga toxin inh,FMDV antiviral,Sm TGR inh
Cn1cnnc1SCC(=O)N1N=C2/C(=C/c3ccco3)CCCC2C1c1ccco1 (centres undefined),i,i,i,45µM
CCCSc1nnc(NC(=O)Nc2ccccc2OC)s1,34,96,i,i
CCC(=O)N1CCc2cc(Br)cc(S(=O)(=O)CCC(=O)NCc3cccc(OC)c3)c21,nt,nt,i,?
O=C(NCc1ccc(Cl)cc1)C1CCN(S(=O)(=O)c2ccc3c(c2)CCCN3C(=O)C2CCC2)CC1,nt,nt,?,i
COc1cc2c(cc1NC(=O)COC(=O)C1CC(=O)N(Cc3ccco3)C1)oc1ccccc12 (centres undefined),23,i,i,i
Cc1[nH]c2ccccc2c1C(=O)CCl,i,i,25µM,2µM
CC1=CC2=NC(=O)/C(=C/c3cccs3)C(=N)N2O1,i,i,i,i
Cc1ccc(S(=O)(=O)N2CCCC(C(=O)NC3=NCCS3)C2)cc1 (centres undefined),i,i,i,i
O=C(NCCCCCCNC(=O)ON=C1CCCCC1)ON=C1CCCCC1,27!,27!,i,nt
Cc1cccc(NC(=O)c2ccc(-n3cnc4cccnc43)cc2)c1C,nt,nt,i,i
CCc1ccc(NC(=O)c2ccccc2NC(=O)C2CCCO2)cc1 (centres undefined),64.8,i,i,i
O=C(Cc1cccs1)Nc1ccccc1F,18,i,i,i
CCOc1ccc2nc(N3CCC(C(=O)Nc4c(C)cccc4C)CC3)sc2c1,nt,nt,i,i
COc1ccc(NC(=O)CC2C(=O)N(c3ccc(OC)cc3)C(=O)N2C2CCCCC2)cc1 (centres undefined),nt,nt,i,56µM
O=C(COc1ccc(F)cc1)Nc1nnc(S(=O)(=O)N2CCc3ccccc32)s1,nt,nt,i,i
Cc1ccc(CNC(=O)c2cc(=O)c3cc(C)c(C)cc3o2)cc1,nt,nt,i,i
O=C(NNC(=O)C1C2C=CC(C2)C1C(=O)O)c1cc(Cl)ccc1O (centres undefined),19,i,i,i
O=C(/C=C/c1ccc(Cl)cc1)N(Cc1ccccc1)c1ccccn1,21.1,106.8,i,nt
COc1ccc(OCCCCc2c(C)n[nH]c2C)cc1,nt,nt,i,nt
Cc1noc(Cn2c(=O)c3cc4c(cc3n(CC(=O)Nc3ccc(C(C)C)cc3)c2=O)OCO4)n1,nt,nt,i,i
O=C(/C=C1\C(=O)Nc2ccccc21)/C=C1\C(=O)Nc2ccccc21,15,i,?,13µM
Cc1ccc(C(=O)N2CCCC(Nc3ccc(C(C)C)cc3)C2)cn1 (centres undefined),i,i,i,i
CCOC(=O)C1=C(Cc2ccc(OC)cc2)C(=O)c2ccccc2C1=O,26.8,i,?,14.1µM
CCc1ccccc1N(CC)C(=O)c1cc2c(s1)-c1ccccc1SC2,nt,nt,i,i
COc1cc(NC(=O)c2cc(C(C)C)on2)c(OC)cc1Cl,13.4,i,i,i
SMILES,Cycloheximide cs,Shiga toxin inh,FMDV antiviral,Sm TGR inh
CCOc1ccc2nc(N3CCCC(C(=O)NCCc4ccc(Cl)cc4)C3)sc2c1 (centres undefined),nt,nt,i,i
O=C(CCCOc1ccccc1)N1CCN(c2ccc(F)cc2)CC1,24.4,i,i,i
O=C(Cn1ncc2c3ccccc3n(Cc3ccccc3)c2c1=O)NC1CCCC1,i,i,i,i
Cc1cccnc1NC(=O)COc1ccc2oc3c(c2c1)CCCC3,29,28,i,i
COc1ccc(CCNC(=O)CCCn2nc(C)c3sc4ccccc4c3c2=O)c(OC)c1,nt,nt,i,i
O=C1SC(SCc2ccccc2)=N/C1=C\c1ccco1,i,48,i,?
CC1CCCN(C(=O)CSc2nnc(-c3c[nH]c4ccccc34)o2)C1 (centres undefined),35,i,nt,i[11.4 µM]
Cc1ccsc1CCNC(=O)C1CCC(=O)N(CCc2cccc(F)c2)C1 (centres undefined),45.9,119.9,i,i
COc1cc(OC)c(C(=O)O/N=C(\N)c2ccccc2)cc1OC,29,48,i,i
C=CCOC(=O)C1=C(C)NC(SCC(=O)N(CC)CC)=C(C#N)C1c1ccccc1 (centres undefined),i,i,i,i
CCOC(=O)CNC(=O)c1ccc(C)cc1,i,i,i,i
CC(C)(C)OC1NS(=O)(=O)OCC1NCOC(Cl)(Cl)Cl (centres undefined),i,i,i,0.45µM
CCOC(=O)COc1ccc([N+](=O)[O-])cc1-c1ccnc2cc(-c3ccc(Cl)cc3)nn12,nt,nt,i,i
CC(C)Cc1csc(NC(=O)c2ccc(F)cc2)c1C(=O)O,39.9,55.8,i,i
CCCS/C(N)=N/N=C/c1ccccc1O,38.4,49.6,i,i
NC(=O)C1=C[C@@H](c2ccc(C(F)(F)F)cc2)C[C@@H](OCc2ccc(CO)cc2)O1,i,i,i,i
OCCC1CN(Cc2cnc(-c3ccc(Cl)cc3)nc2)CCN1C1CCCC1 (centres undefined),i,i,?,i
Cc1ccccc1C1(CC(=O)N2CCCCC2c2cccnc2)CC(=O)N(C2CCCC2)C1=O (centres undefined),nt,nt,i,nt
